Results: PubChem BioAssay
Calls of active or inactive are those of the source.

How the values were obtained:
[1] = system: PRMT1 (protein arginine N-methyltransferase 1); assay: PRMT1 binders on small-molecule microarrays, primary screen, biochemical, small-molecule microarray, 635 nm fluorescence (AID 1088); details: small-molecule microarray binding, higher = more signal;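 also: binding of Prmt1 protein to compounds spotted on small-molecule microarray slides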
[2] = yeast growth modulation, basal conditions, primary screen, YJM789 clinical isolate, OD600, 24 h (AID 1089);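 also: growth of clinical yeast isolate S. cerevisiae YJM 789 seeded 1000 cells per well; test concentration not given here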; details: S. cerevisiae YJM789 growth, higher = more signal, called active from +8 up or from −8 down
[3] = fission yeast growth modulation, primary screen, strain 972, OD600, 24 h, no modulator (AID 1090);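 also: basal condition with compound alone and no growth modifier present; test concentration not given here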; details: S. pombe 972 growth, higher = more signal, called active from +8 up or from −8 down
[4] = S. cerevisiae growth modulation with rapamycin, primary screen, strain BY4716, OD600, 96 h (AID 1091); details: higher = more signal, called active from +8 up or from −8 down; also: test concentration not given here
[5] = target: Torsin-1A-interacting protein 2 (Homo sapiens) (UniProt Q8NFQ8); assay: LULL1 binders on small-molecule microarray, primary screen, cell lysate, human LULL1 lysate, 635/667 nm fluorescence (AID 1092); details: hLULL1 lysate binding, 635 nm fluorescence, higher = more signal;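 also: probe is lysate of COS7 cells overexpressing human LULL1; score merges per-feature 667 nm fluorescence with signal-to-noise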
Chain of Torsin-1A-interacting protein 2 (Homo sapiens) (Q8NFQ8 whole entry, looked up): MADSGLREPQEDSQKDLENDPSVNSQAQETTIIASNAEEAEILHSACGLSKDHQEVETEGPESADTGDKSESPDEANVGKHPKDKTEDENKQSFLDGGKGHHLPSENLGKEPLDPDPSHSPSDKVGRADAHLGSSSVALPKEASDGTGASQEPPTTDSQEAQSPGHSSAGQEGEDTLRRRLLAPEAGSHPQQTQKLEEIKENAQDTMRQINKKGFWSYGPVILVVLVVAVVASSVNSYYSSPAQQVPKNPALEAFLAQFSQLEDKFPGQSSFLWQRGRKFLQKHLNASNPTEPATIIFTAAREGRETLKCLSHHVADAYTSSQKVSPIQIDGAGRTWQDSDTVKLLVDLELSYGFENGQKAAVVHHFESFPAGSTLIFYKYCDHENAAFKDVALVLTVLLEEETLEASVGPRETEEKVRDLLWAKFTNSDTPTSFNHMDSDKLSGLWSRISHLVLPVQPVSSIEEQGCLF

[6] = E. coli growth modulation, two-sided OD650, primary screen, E. coli filamentation project, strain DRC41, 24 h (AID 1093); details: OD650, 24 h, higher = more signal, called active from +8 up or from −8 down;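 also: MC1000 strain lacking acrAB efflux and sulA so SOS filamentation is blocked; test concentration not given here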
[7] = small-molecule microarray binders of probe aLefty2, primary screen, biochemical, biotinylated probe, 635/667 nm fluorescence (AID 1094); details: higher = more signal;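 also: score merges spot fluorescence near 667 nm with spot signal-to-noise ratio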
[8] = system: Noggin (protein binding on small-molecule microarray); assay: Noggin binders on small-molecule microarray, primary screen, biochemical, 635/667 nm fluorescence (AID 1095); details: 635 nm fluorescence, higher = more signal;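 also: score merges 667 nm feature fluorescence with signal to noise over triplicate slides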
[9] = target: Neurogenic locus notch homolog protein 3 (Homo sapiens) (UniProt Q9UM47); assay: NOTCH3 binders on small-molecule microarray, primary screen, biochemical, 635/667 nm fluorescence (AID 1096); details: NOTCH3 binding, 635 nm fluorescence, higher = more signal
Chain of Neurogenic locus notch homolog protein 3 (Homo sapiens) (Q9UM47 whole entry, looked up): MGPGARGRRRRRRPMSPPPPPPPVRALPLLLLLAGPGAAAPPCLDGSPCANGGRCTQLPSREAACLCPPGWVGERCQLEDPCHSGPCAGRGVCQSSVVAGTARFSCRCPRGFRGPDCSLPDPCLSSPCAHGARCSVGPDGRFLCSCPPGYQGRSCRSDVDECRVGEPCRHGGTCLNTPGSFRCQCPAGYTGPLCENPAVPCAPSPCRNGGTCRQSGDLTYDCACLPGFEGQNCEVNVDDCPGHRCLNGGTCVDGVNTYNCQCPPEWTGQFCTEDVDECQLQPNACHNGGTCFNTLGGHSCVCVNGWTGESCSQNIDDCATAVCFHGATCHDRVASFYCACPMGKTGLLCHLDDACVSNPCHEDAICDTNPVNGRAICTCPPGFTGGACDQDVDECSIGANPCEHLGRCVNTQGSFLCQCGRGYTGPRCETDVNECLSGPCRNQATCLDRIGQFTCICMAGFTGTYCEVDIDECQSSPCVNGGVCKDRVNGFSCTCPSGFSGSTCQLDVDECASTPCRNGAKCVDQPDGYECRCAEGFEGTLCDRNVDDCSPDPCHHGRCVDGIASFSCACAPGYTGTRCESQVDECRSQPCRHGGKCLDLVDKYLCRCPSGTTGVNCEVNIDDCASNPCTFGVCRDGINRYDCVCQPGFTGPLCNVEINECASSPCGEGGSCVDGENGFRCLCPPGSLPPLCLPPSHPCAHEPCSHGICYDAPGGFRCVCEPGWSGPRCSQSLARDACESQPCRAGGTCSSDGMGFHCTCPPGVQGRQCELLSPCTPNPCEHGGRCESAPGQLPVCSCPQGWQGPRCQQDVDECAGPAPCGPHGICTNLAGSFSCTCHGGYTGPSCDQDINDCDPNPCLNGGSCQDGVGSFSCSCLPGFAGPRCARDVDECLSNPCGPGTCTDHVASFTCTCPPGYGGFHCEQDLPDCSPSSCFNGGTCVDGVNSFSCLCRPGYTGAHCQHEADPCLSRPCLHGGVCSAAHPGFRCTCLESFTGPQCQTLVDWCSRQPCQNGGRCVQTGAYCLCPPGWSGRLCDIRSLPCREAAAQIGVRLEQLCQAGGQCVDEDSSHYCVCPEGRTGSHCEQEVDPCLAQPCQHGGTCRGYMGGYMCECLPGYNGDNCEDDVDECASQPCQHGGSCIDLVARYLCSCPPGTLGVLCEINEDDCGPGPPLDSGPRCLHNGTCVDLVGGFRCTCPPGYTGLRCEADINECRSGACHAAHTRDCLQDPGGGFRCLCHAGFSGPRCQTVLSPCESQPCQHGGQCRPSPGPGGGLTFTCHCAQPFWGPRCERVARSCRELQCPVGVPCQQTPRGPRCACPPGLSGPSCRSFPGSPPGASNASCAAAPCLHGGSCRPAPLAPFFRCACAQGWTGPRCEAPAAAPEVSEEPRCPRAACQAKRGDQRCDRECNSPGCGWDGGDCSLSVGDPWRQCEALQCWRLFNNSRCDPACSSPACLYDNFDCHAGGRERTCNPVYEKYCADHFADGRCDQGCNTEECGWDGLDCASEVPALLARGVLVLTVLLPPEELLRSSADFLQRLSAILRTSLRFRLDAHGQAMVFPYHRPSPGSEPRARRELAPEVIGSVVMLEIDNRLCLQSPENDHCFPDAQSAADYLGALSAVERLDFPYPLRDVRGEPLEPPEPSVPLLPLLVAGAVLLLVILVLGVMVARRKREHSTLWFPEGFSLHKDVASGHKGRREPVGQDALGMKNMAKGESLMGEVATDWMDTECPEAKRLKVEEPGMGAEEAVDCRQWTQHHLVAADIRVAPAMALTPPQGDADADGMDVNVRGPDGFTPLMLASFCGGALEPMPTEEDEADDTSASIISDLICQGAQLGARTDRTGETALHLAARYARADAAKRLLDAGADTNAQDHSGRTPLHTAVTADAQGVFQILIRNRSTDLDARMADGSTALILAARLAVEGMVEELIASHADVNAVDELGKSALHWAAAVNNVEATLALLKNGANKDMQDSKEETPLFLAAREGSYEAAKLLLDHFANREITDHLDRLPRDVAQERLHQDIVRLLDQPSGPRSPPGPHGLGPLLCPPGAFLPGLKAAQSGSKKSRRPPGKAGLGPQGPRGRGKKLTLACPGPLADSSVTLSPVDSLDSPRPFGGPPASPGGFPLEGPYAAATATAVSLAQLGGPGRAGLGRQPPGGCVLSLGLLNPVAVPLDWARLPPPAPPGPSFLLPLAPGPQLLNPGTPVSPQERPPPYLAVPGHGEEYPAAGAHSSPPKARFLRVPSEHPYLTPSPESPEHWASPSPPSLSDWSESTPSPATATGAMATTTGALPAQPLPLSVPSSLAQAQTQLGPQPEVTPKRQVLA

[10] = small-molecule microarray binders of probe aEGFR, primary screen, biochemical, biotinylated probe, 635/667 nm fluorescence (AID 1097); details: higher = more signal;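 also: probe is a biotinylated anti-EGFR antibody binding compounds printed on slides; score combines fluorescence near 667 nm and signal to noise of each spot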
[11] = system: Plasmodium falciparum Sir2 (PF13_0152, Sir2A); assay: pfSir2 binders on small-molecule microarrays, primary screen, biochemical, small-molecule microarray, 635 nm fluorescence (AID 1098); details: small-molecule microarray binding, fluorescence 635 nm; higher = more signal;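 also: score merges spot fluorescence intensity with its signal-to-noise ratio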
[12] = small-molecule microarray binders of probe aDKK1, primary screen, biochemical, biotinylated probe, 635/667 nm fluorescence (AID 1099); details: higher = more signal;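 also: score merges 667nm spot fluorescence with signal to noise across triplicate slides; reference of the scale not given here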
[13] = small-molecule microarray binders of probe aCHRDL2, primary screen, biochemical, biotinylated probe, 635/667 nm fluorescence (AID 1100); details: higher = more signal
[14] = splicing luciferase reporter signal modulators, primary screen, spliceosome inhibition project, cell-based, HEK293, splice +/- reporter (AID 1101); details: luminescence, 24 h, higher = more signal, called active from +8 up or from −8 down;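 also: HEK293 cells carrying a splicing-competent luciferase reporter gene; test concentration not given here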
[15] = target: Fibroblast growth factor 10 (Homo sapiens) (UniProt O15520); assay: FGF10 binders on small-molecule microarrays, primary screen, biochemical, small-molecule microarray, 635 nm fluorescence (AID 1102); details: FGF10 binding, fluorescence 635 nm, higher = more signal
Chain of Fibroblast growth factor 10 (Homo sapiens) (O15520 whole entry, looked up): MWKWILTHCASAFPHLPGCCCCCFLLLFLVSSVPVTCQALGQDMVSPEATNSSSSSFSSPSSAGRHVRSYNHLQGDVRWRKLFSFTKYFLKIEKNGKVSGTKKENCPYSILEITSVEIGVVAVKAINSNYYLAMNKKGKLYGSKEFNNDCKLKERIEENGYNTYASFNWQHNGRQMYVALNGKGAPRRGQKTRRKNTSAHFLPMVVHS

[16] = system: glycogen synthase kinase-3 (GSK3A per assay name; protocol says GSK3B); assay: GSK3 binders on small-molecule microarrays, primary screen, biochemical, small-molecule microarray, 635 nm fluorescence, GSK3A (AID 1103); details: small-molecule microarray binding, fluorescence 635 nm; higher = more signal; also: the record names both GSK3A and GSK3B
[17] = target: Epidermal growth factor receptor (Homo sapiens) (UniProt P00533); assay: EGFR binders on small-molecule microarrays, primary screen, biochemical, small-molecule microarray, 635 nm fluorescence (AID 1104); details: EGFR binding, higher = more signal;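 also: score merges 667 nm emission intensity with spot signal to noise over triplicate slides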
Chain of Epidermal growth factor receptor (Homo sapiens) (P00533 whole entry, looked up): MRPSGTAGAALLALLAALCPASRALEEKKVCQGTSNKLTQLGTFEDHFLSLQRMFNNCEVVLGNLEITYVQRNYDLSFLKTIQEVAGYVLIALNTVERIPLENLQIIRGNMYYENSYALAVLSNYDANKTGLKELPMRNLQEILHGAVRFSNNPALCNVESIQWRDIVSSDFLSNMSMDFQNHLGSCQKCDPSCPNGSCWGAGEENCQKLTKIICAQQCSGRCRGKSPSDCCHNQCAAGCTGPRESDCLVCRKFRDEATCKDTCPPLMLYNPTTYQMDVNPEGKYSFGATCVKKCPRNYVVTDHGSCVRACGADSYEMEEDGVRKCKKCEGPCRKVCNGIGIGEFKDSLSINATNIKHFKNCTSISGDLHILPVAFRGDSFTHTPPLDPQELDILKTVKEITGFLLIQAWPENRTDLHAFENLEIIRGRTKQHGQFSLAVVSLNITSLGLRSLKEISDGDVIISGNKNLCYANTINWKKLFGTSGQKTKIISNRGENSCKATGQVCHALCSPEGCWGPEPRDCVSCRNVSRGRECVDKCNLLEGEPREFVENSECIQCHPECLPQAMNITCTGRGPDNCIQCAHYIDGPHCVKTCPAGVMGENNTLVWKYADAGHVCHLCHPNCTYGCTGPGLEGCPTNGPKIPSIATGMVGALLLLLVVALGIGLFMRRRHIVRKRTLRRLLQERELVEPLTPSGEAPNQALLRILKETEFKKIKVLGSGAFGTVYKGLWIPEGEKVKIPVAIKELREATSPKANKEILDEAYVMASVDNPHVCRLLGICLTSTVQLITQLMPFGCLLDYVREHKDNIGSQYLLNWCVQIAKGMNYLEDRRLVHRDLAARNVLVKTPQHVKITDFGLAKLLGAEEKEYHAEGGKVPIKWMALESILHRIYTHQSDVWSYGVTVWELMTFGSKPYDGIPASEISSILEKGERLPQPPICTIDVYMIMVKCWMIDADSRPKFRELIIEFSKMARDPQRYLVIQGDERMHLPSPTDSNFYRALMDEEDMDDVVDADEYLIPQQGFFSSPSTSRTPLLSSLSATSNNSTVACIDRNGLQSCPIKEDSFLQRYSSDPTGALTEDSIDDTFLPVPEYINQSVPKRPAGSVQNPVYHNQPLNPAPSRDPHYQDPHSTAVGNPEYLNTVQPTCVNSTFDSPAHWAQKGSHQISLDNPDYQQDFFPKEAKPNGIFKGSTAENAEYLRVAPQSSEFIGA

[18] = target: Follistatin-related protein 3 (Homo sapiens) (UniProt O95633); assay: FSTL3 binders on small-molecule microarrays, primary screen, biochemical, small-molecule microarray, 635 nm fluorescence (AID 1105); details: FSTL3 binding, higher = more signal;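 also: score merges emission near 667 nm and signal to noise per printed spot across three slides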
Chain of Follistatin-related protein 3 (Homo sapiens) (O95633 whole entry, looked up): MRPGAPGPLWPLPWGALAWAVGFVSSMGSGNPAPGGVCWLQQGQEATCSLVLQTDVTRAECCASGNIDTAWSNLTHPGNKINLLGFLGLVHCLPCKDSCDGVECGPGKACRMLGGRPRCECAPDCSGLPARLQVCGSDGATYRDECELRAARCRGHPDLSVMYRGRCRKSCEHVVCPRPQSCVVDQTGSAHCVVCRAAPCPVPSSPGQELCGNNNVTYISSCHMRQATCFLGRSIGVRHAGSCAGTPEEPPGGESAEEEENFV

[19] = target: Dickkopf-related protein 1 (Homo sapiens) (UniProt O94907); assay: DKK1 binders on small-molecule microarrays, primary screen, biochemical, small-molecule microarray, 635 nm fluorescence scan (AID 1106); details: DKK1 binding, higher = more signal;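 also: score merges emission near 667 nm with signal to noise over three replicate slides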
Chain of Dickkopf-related protein 1 (Homo sapiens) (O94907 whole entry, looked up): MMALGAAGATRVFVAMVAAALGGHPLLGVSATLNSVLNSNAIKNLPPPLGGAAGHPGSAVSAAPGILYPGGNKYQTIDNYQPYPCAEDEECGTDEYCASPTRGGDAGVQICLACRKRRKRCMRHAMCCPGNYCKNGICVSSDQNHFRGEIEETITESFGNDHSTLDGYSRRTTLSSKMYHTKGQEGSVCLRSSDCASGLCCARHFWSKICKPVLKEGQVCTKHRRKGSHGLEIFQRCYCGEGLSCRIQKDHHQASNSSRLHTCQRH

[20] = system: Inhibin beta A chain (activin A); assay: INHBA (activin A) binders on microarrays, primary screen, biochemical, small-molecule microarray, 635 nm fluorescence scan (AID 1107); details: small-molecule microarray binding, higher = more signal;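 also: mouse activin A protein probed at 4.33 µg/mL on printed slides; score merges bound-protein fluorescence near 667 nm with spot signal-to-noise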

SMILES | composite z-score [1] | z-score [2] | z-score [3] | z-score [4] | composite z-score [5] | z-score [6] | composite z-score [7] | composite z-score [8] | composite z-score [9] | composite z-score [10] | composite z-score [11] | composite z-score [12] | composite z-score [13] | z-score [14] | composite z-score [15] | composite z-score [16] | composite z-score [17] | composite z-score [18] | composite z-score [19] | composite z-score [20]
CCOC(=O)C1=CC[C@@H](c2ccccc2)N(S(=O)(=O)c2ccc(C)cc2)[C@H]1c1ccc(C#N)cc1 | 0.852 | -0.624 (inactive) | 0.553 (inactive) | 1.18 (inactive) | 2.73 | -0.883 (inactive) | 0.0163 | -0.232 | 1.11 | 0.136 | 0.802 | 1.17 | 1.18 | -0.29 (inactive) | 0.278 | 1.29 | -0.18 | 0.272 | -0.972 | 0.676
COCCOC(=O)N1C(=O)[C@@]2(c3cc(C#CCCO)ccc31)[C@H](C(=O)NC[C@H](O)c1ccccc1)[C@H]1C(=O)O[C@H](c3ccccc3)[C@H](c3ccccc3)N1[C@@H]2c1ccc(OCCO)cc1 | 1.54 | 1.23 (inactive) | 0.619 (inactive) | 4.47 (inactive) | 3.11 | 2.17 (inactive) | 0.0129 | 0.909 | 1.05 | 0.0634 | 1.24 | 0.112 | 0.169 | -1.33 (inactive) | 0.901 | 1.3 | 0.887 | 1.26 | 0.512 | 0.585
COCCn1c(C(=O)N(C)C)cc2c1C[C@H]1CN(C(=O)c3ccccc3)[C@@](Cc3ccc(F)cc3)(C(=O)OC)[C@@H]21 | 0.0294 | 0.296 (inactive) | 0.75 (inactive) | 0.247 (inactive) | 3.05 | 0.782 (inactive) | 0.214 | -0.3 | 0.328 | 0.0492 | 0.205 | 1.15 | 0.843 | -1.12 (inactive) | 0.61 | 0.397 | -0.0331 | 0.126 | -0.567 | 0.692
COCCCNC(=O)[C@@]1(Sc2ccc(C)cc2)CC(=O)N(Cc2ccccc2)[C@@H]1c1ccc(CO)cc1 | 0.983 | -0.0867 (inactive) | 0.163 (inactive) | -0.455 (inactive) | 2.66 | -0.0977 (inactive) | -0.27 | -0.408 | -0.0703 | 0.03 | 1.54 | 0.0112 | 0.144 | -0.74 (inactive) | -0.342 | -0.21 | -0.58 | -0.702 | -0.344 | -0.29
CCCCN1CC=CC23O[C@@H]4C=CCCOC(=O)C4[C@H]2C(=O)N(CCCO)[C@@H]3C1=O (stereo not given in full) | -0.253 | -0.174 (inactive) | -0.788 (inactive) | -0.497 (inactive) | -0.748 | 1.02 (inactive) | -0.172 | 0.217 | -1.68 | -0.244 | -1.07 | -0.132 | -0.114 | -1.21 (inactive) | -0.649 | -1.12 | -0.597 | -0.739 | -0.0604 | 0.824
O=C(N1CCCCC1)[C@]1(CCS(=O)(=O)c2ccccc2)N=C(c2ccc(OCCCO)cc2)O[C@@H]1c1ccccc1 | 1.56 | -0.503 (inactive) | -0.282 (inactive) | 5.25 (inactive) | 2.4 | -0.643 (inactive) | 0.568 | 0.115 | 1.11 | 0.244 | 1.26 | 1.02 | 1.08 | 0.25 (inactive) | 0.997 | 1.31 | -0.0354 | 0.536 | -0.142 | 1.29
C=C(C(=O)CC[C@@H](OC(C)=O)c1ccc(OCCO)cc1)C(C)C | 0.387 | -1.33 (inactive) | -1.38 (inactive) | -0.423 (inactive) | 1.45 | 0.278 (inactive) | -0.114 | -0.053 | -0.054 | 0.0073 | 0.167 | -0.0523 | 0.104 | 1.02 (inactive) | 1.57 | -0.117 | -0.544 | -0.152 | -0.207 | 0.815
CCCNC(=O)[C@@]1(C)c2ccccc2C(=O)N(Cc2ccc(OC(F)(F)F)cc2)[C@H]1c1ccc(CO)cc1 | 0.294 | -0.446 (inactive) | 0.242 (inactive) | -0.548 (inactive) | -0.416 | 0.922 (inactive) | 0.0241 | -0.432 | 0.13 | -0.18 | 1.57 | 0.0743 | 0.666 | -0.129 (inactive) | 0.0672 | 0.0816 | -1.02 | -0.401 | -0.977 | 0.427
CC(C)N1C(=O)c2ccccc2[C@](C)(C(=O)NCCCN(C)C)[C@@H]1c1ccc(CO)cc1 | -0.109 | -0.763 (inactive) | -1.26 (inactive) | -1.36 (inactive) | 2.41 | 0.0321 (inactive) | 0.0071 | -0.818 | -1.28 | -0.22 | 0.928 | 0.466 | 0.665 | -0.297 (inactive) | -0.543 | 1.4 | -0.968 | -0.749 | -1.78 | 0.814
COC(=O)[C@@]1(Cc2ccc(OC)cc2)[C@H]2c3cc(C(=O)N4CCCC4)n(CCc4ccccn4)c3C[C@H]2CN1C(=O)c1ccccc1 | -1.52 | 0.328 (inactive) | 0.479 (inactive) | 0.556 (inactive) | 3.62 | -1.41 (inactive) | 0.0363 | -0.857 | -0.14 | -0.0122 | 1.18 | 0.904 | 0.95 | -1.36 (inactive) | 0.289 | -0.282 | -0.664 | -0.396 | -0.949 | 0.845
